PMC4336329 (PLoS ONE, 2015)
About 14,000 (4.5%) of roughly 310,000 compounds showed an effect of 50% or more. Effects have a minus sign here. This excerpt belongs to a sample that is enriched for strong results.

Each compound was assayed against human ether-à-go-go-related gene (hERG) potassium channel (human, UniProt Q12809) (assay: primary screen, population patch clamp on CHO cells stably expressing hERG; higher = less effect of the substance).
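Further: peak tail current of the secondary pulse compared with the same well before compound.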

Sequence of human ether-à-go-go-related gene (hERG) potassium channel (Q12809 whole entry, looked up): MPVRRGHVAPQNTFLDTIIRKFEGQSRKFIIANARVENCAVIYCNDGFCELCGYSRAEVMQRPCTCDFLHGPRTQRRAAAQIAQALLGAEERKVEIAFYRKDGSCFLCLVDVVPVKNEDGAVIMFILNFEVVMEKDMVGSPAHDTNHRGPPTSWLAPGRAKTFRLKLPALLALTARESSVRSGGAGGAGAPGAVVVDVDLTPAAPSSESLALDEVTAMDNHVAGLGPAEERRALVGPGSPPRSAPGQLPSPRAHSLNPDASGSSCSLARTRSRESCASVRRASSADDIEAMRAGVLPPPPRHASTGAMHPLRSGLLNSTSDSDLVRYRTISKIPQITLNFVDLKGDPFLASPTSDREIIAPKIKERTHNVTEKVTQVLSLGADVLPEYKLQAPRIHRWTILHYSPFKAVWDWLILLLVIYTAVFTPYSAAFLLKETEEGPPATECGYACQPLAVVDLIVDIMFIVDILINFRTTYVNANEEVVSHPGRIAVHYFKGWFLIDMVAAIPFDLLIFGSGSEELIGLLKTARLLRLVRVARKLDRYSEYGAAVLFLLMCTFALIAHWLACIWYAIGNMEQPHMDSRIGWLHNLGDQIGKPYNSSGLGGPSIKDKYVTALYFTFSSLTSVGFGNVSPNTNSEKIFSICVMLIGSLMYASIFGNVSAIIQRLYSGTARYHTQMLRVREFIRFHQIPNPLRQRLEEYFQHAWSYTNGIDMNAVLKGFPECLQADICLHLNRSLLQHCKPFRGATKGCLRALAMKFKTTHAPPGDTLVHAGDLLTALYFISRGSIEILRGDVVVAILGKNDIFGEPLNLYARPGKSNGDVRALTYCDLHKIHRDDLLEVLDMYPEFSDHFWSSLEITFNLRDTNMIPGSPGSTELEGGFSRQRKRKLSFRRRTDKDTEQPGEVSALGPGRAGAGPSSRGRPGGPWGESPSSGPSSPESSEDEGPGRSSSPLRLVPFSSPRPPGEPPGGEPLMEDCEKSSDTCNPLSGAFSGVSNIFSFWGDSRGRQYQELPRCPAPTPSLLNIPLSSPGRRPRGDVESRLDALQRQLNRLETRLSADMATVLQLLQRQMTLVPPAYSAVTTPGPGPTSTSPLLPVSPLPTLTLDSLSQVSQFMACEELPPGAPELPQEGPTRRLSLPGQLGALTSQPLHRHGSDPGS

Question: Which “hERG current change (%, negative = inhibition) at 10uM” value does the source give for `COc1cccc2c(=O)cc(C)n(CC(=O)Nc3ccc(Br)cc3)c12` here?
Answer: The value was 12.8%.

Question: For `O=C(NCc1ccccc1)C1CCN(S(=O)(=O)N2CCCCCC2)CC1`, which “hERG current change (%, negative = inhibition) at 10uM” value is on record?
Answer: Its value is -11%.

Question: With `Cc1ccc(CS(=O)Cc2ccc(C(=O)NC3CCC(C)CC3)o2)cc1` (centres unmarked) as the compound, how does the “hERG current change (%, negative = inhibition) at 10uM” value read?
Answer: The value was -51%.

Question: How did the “hERG current change (%, negative = inhibition) at 10uM” value turn out when `COC(=O)c1cc2sccc2n1CC(=O)Nc1ccc(OC)c(OC)c1OC` was run?
Answer: Its value is -1.08%.

Question: `COC(=O)Cc1ccc(NC(=O)c2ccc3c(c2)C(=O)N(Cc2ccco2)C3=O)cc1` was tested. Which “hERG current change (%, negative = inhibition) at 10uM” value did it give?
Answer: Its value is -2.43%.

Question: Which “hERG current change (%, negative = inhibition) at 10uM” value does the source give for `CC(C)C[C@@H](C(=O)NC1CCN(Cc2ccccc2)CC1)N1C(=O)N2CCc3c([nH]c4ccccc34)[C@@]2(C)C1=O` here?
Answer: The value was -53.2%.

Question: With `CN1CCN(c2nc(-c3ccccc3)ncc2S(=O)(=O)c2ccccc2)CC1` as the compound, how does the “hERG current change (%, negative = inhibition) at 10uM” value read?
Answer: The value was -63.2%.

Question: How did the “hERG current change (%, negative = inhibition) at 10uM” value turn out when `CN(C(=O)CSc1nc2cc(C(=O)O)ccc2c(=O)n1Cc1ccccc1)C1CCS(=O)(=O)C1` (centres unmarked) was run?
Answer: Its value is 37.8%.

Question: How did the “hERG current change (%, negative = inhibition) at 10uM” value turn out when `CCCCCCn1c(CN2CCN(CCO)CC2)nc2c1c(=O)n(C)c(=O)n2C` was run?
Answer: The value was -38.3%.

Question: `Cc1cc(C(F)F)n2nc(C(=O)Nc3ccc(F)cc3F)nc2n1` was tested. Which “hERG current change (%, negative = inhibition) at 10uM” value did it give?
Answer: The value was -2.95%.

Question: Which “hERG current change (%, negative = inhibition) at 10uM” value does the source give for `O=C(CSc1nnc(COc2ccccc2)n1-c1ccccc1)c1ccccc1` here?
Answer: The value was 11.2%.

Question: For `COc1cc(CN2CCC(Cc3ccccc3)CC2)cc([N+](=O)[O-])c1O`, which “hERG current change (%, negative = inhibition) at 10uM” value is on record?
Answer: The value was 0.943%.

Question: With `Cc1ccc(C)c(NC(=O)CN(C)C(=O)c2ccc(Cl)nc2)c1` as the compound, how does the “hERG current change (%, negative = inhibition) at 10uM” value read?
Answer: Its value is -7.48%.

Question: `CC1CN=C(NCc2ccc(F)cc2)S1` (centres unmarked) was tested. Which “hERG current change (%, negative = inhibition) at 10uM” value did it give?
Answer: The value was -8.5%.

Question: For `O=c1[nH]c(O)c(C=NC2CCN(Cc3ccccc3)CC2)c(=O)[nH]1`, which “hERG current change (%, negative = inhibition) at 10uM” value is on record?
Answer: Its value is -31.6%.

Question: `CN1CC(C(=O)c2ccc([N+](=O)[O-])cc2)C(c2ccc(Cl)cc2)C1` (centres unmarked) was tested. Which “hERG current change (%, negative = inhibition) at 10uM” value did it give?
Answer: Its value is -75.6%.

Question: For `Cc1cccc2sc(NNC(=O)c3cc(-c4cccs4)nc4ccccc34)nc12`, which “hERG current change (%, negative = inhibition) at 10uM” value is on record?
Answer: The value was 13.4%.

Question: Which “hERG current change (%, negative = inhibition) at 10uM” value does the source give for `CCN(CC)CCCN=Cc1c(O)n(-c2ccc(C)cc2)c(=O)c2ccccc12` here?
Answer: Its value is -5.54%.

Question: For `Cc1nc2cc(NC(=O)CS(=O)(=O)c3ccc(F)cc3)ccc2s1`, which “hERG current change (%, negative = inhibition) at 10uM” value is on record?
Answer: Its value is -55.8%.

Question: With `COc1ccccc1N(C)C(=O)c1cc(S(=O)(=O)N2CCCC2)cn1C` as the compound, how does the “hERG current change (%, negative = inhibition) at 10uM” value read?
Answer: Its value is -3.55%.

Question: Which “hERG current change (%, negative = inhibition) at 10uM” value does the source give for `O=[N+]([O-])c1ccc(Cc2ccccn2)cc1` here?
Answer: The value was -15.7%.

Question: With `Cl.Oc1ccc(Nc2ncnc3c2oc2ccccc23)cc1` as the compound, how does the “hERG current change (%, negative = inhibition) at 10uM” value read?
Answer: Its value is -4.8%.

Question: Which “hERG current change (%, negative = inhibition) at 10uM” value does the source give for `Cc1cccn2c(=O)c3cc(C(=O)NCCN4CCOCC4)c(=N)n(Cc4ccc(F)cc4)c3nc12` here?
Answer: The value was -72.9%.

Question: For `COc1cccc(CNC(=O)C2CCC(=O)N(CCc3cccc(F)c3)C2)c1` (centres unmarked), which “hERG current change (%, negative = inhibition) at 10uM” value is on record?
Answer: The value was -13%.

Question: For `c1ccc(CN2CCN(c3ncnc4c3[nH]c3ccccc34)CC2)cc1`, which “hERG current change (%, negative = inhibition) at 10uM” value is on record?
Answer: The value was -62.5%.

Question: Which “hERG current change (%, negative = inhibition) at 10uM” value does the source give for `CCOC(=O)c1c(NC(=O)Nc2ccc(F)cc2)sc2c1CCN(C)C2` here?
Answer: Its value is -26%.

Question: With `CNC(=O)c1cn(-c2ccc(Cl)cc2)c(=O)c2ccccc12` as the compound, how does the “hERG current change (%, negative = inhibition) at 10uM” value read?
Answer: The value was -9.43%.

Question: For `COc1ccccc1NC(=O)Nc1nc(CC(=O)Nc2ccc(F)cc2)cs1`, which “hERG current change (%, negative = inhibition) at 10uM” value is on record?
Answer: Its value is -1.25%.

Question: For `CCN(Cc1ccncc1)C(=O)c1ccc(Br)o1`, which “hERG current change (%, negative = inhibition) at 10uM” value is on record?
Answer: Its value is 1.66%.

Question: Which “hERG current change (%, negative = inhibition) at 10uM” value does the source give for `Cc1sc2nc(C3CC3)nc(N3CCN(C(=O)c4ccccc4F)CC3)c2c1C.Cl` here?
Answer: Its value is -37.6%.

Question: Which “hERG current change (%, negative = inhibition) at 10uM” value does the source give for `CCCC(=O)N(c1ccc(C(=O)O)cc1)c1nc(-c2ccccc2)c(C)s1` here?
Answer: Its value is 14.2%.

Question: With `Cc1n[nH]c(=O)c2c(NC(=O)CSc3nc4ccccc4c(=O)n3C(C)C)oc(C)c12` as the compound, how does the “hERG current change (%, negative = inhibition) at 10uM” value read?
Answer: Its value is -27%.

Question: With `CCOc1ccc(NC(=O)CSc2nc(=O)n(CCCN3CCOCC3)c3c2CCC3)cc1` as the compound, how does the “hERG current change (%, negative = inhibition) at 10uM” value read?
Answer: Its value is -24.1%.

Question: For `CCc1cccc(NC(=O)c2cccc(S(=O)(=O)N3CCN(C)CC3)c2)c1`, which “hERG current change (%, negative = inhibition) at 10uM” value is on record?
Answer: The value was -53.9%.

Question: How did the “hERG current change (%, negative = inhibition) at 10uM” value turn out when `Cc1ccc(-n2c(C)nn(CCOc3ccccc3)c2=O)cc1` was run?
Answer: The value was 1.54%.

Question: With `CC(OC(=O)c1nsc(Cl)c1Cl)C(=O)NCCc1ccccc1` (centres unmarked) as the compound, how does the “hERG current change (%, negative = inhibition) at 10uM” value read?
Answer: Its value is -65.4%.

Question: For `COc1ccc(NC(=O)CN(C)C(=O)c2c(-c3c(F)cccc3Cl)noc2C)cc1`, which “hERG current change (%, negative = inhibition) at 10uM” value is on record?
Answer: The value was -16.2%.

Question: Which “hERG current change (%, negative = inhibition) at 10uM” value does the source give for `O=C(COC(=O)c1cccc(F)c1)NC(=O)NC1CCCC1` here?
Answer: Its value is 5.55%.

Question: With `COc1cccc(CC2(CO)CCCN(Cc3cn[nH]c3-c3ccc(F)cc3)C2)c1` (centres unmarked) as the compound, how does the “hERG current change (%, negative = inhibition) at 10uM” value read?
Answer: Its value is 6.58%.

Question: For `CC(C)c1ccc(C(=O)N2CCCN(C(=O)c3ccc(C(C)C)cc3)CC2)cc1`, which “hERG current change (%, negative = inhibition) at 10uM” value is on record?
Answer: The value was -32.9%.

Question: With `COCCCNC(=O)CCNS(=O)(=O)c1ccc(C)cc1` as the compound, how does the “hERG current change (%, negative = inhibition) at 10uM” value read?
Answer: Its value is -1.45%.
